Results filed as inconclusive are left out. Calls of active or inactive are those of the source. Rule for the calls, unless noted: active = hit-call score of the fitted dose curve at least 0.9, where 1 is the maximum; inconclusive = response in the unintended direction; inactive = score below 0.9.

The nature of assay [1]: CEETOX_H295R_MTT_cell_viability: Viability Assessment in the CeeTox HT-H295R MTT Assay (AID 2283718; active = hit-call score of the fitted dose curve at least 0.9, where 1 is the maximum; inactive = score below 0.9;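 for AC50: curve fitted both ways so AC50 may mark viability loss or gain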). Summed up:
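MTT reduction (0.5 mg/ml, 4 h at 37 C; absorbance at 570 and 650 nm) gave viability as background-corrected percent change versus controls. H295R cells had 48 h forskolin (10 uM) prestimulation, then 48 h chemical exposure at 0.1% DMSO.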

In assay [2] the test system is Thyroperoxidase (TPO), gene 54314. As to the kind of experiment: CCTE_Simmons_AUR_rTPO: CCTE's Amplex UltraRed Assay for Thyroperoxidase (TPO) Inhibition, Simmons Lab (AID 2283662).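 For AC50: potency for loss of signal meaning inhibition of peroxidase activity.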 Summed up: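 Rat thyroid microsomal TPO + 25 uM AUR in 200 mM K phosphate; cpd 5 nM–87.5 uM [final], 8 conc, 0.5% DMSO; 300 uM H2O2 starts rxn; 37C dark 30 min; endpoint FI 544/590 nm; n=3.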

Assay [3] is described as follows: CCTE_Simmons_CellTiterGLO_HEK293T: Viability Assessment in CCTE's Assays for Thyroperoxidase (TPO) Inhibition, Simmons Lab (AID 2283665).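 For AC50: cells exposed to compound for 24 h before readout; actives reduce ATP signal below DMSO vehicle meaning cytotoxicity.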 The method in brief:
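HEK293T cells in DMEM with 1% FBS, dosed 24 h at 37C with 8 concentrations, 5 nM–87.5 uM final, 0.5% DMSO. ATP measured by CellTiter Glo luminescence; loss of signal vs DMSO, three biological replicates.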

The nature of assay [4]: STM_H9_OrnCyssISnorm_ratio: Stemina devTOX quickPredict H9 human embryonic stem cell (hESC)-based Assay for Ornithine (ORN):Cystine (CYSS) Ratio (AID 2283714). Summed up: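 Steps: H9 hESCs in pluripotent state dosed 72h, medium plus compound renewed every 24h; conditioned medium from the final 24h deproteinized in 40% acetonitrile; ORN and CYSS quantified by UPLC-HRMS with C13 spike-ins; ratio relative to vehicle.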

The nature of assay [5]: Tanguay_ZF_120hpf_CIRC_legacy: (Legacy) Oregon State University Tanguay Lab 120 Hour Post-fertilization zebrafish Assay for Circulatory Malformation (AID 2283651). The method in brief:
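Dechorionated wild-type 5D zebrafish embryos, one per well, statically exposed from 6 to 120 hpf at 28C with 0.64% DMSO; circulatory malformation scored present/absent by brightfield microscopy at 120 hpf, dead embryos excluded.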

The nature of assay [6]: Tanguay_ZF_120hpf_SWIM_legacy: (Legacy) Oregon State University Tanguay Lab 120 Hour Post-fertilization zebrafish Assay for Swim Bladder Malformation (AID 2283654).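 Note: swim bladder malformation in each larva scored yes or no under brightfield.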 As to the method: (§1) Tanguay_ZF_120hpf_legacy is a whole embryo, multiplexed endpoint assay using zebrafish larvae exposed for 120 hours post fertilization on a 96-well plate.Tanguay_ZF_120hpf_SWIM_legacy is one of one assay component(s) measured or calculated from the Tanguay_ZF_120hpf_legacy assay. It is designed to make measurements of zebrafish development as detected with brightfield microscopy of developing zebrafish embryos.Data from the assay component Tanguay_ZF_120hpf_SWIM_legacy was analyzed into 1 assay endpoints. This assay endpoint, Tanguay_ZF_120hpf_SWIM_legacy, was analyzed in the positive analysis fitting direction relative to DMSO as the negative control and baseline of activity. […]
(§2) Zebrafish husbandry: Tropical 5D wild-type adult zebrafish were housed in at an approximate density of 1000 per 100 gallon tank at the Sinnhuber Aquatic Research Laboratory, Oregon State University, Corvallis, OR. […] At 24 hpf, embryos were assessed for photomotor response using a custom photomotor response analysis tool (PRAT) and for developmental toxicity endpoints (MO24: mortality at 24 hpf, DP: developmental progression, SM: spontaneous movement, and NC: notochord distortion). At 120 hpf, locomotor activity was measured using Viewpoint Zebralab and assessed for 18 endpoints. […] If mortality occurred for an embryo (at either 24 or 120 hpf), the non-mortality endpoints were not measured.

A short description of assay [7]: Tanguay_ZF_120hpf_TRUN_legacy: (Legacy) Oregon State University Tanguay Lab 120 Hour Post-fertilization zebrafish Assay for Truncated Body (AID 2283655). As to the method:
as §1, with “plate.Tanguay_ZF_120hpf_TRUN_legacy” for “plate.Tanguay_ZF_120hpf_SWIM_legacy”, “Tanguay_ZF_120hpf_TRUN_legacy” for “Tanguay_ZF_120hpf_SWIM_legacy”, “Tanguay_ZF_120hpf_TRUN_legacy,” for “Tanguay_ZF_120hpf_SWIM_legacy,”
as §2

Assay [8] in a line: Tanguay_ZF_120hpf_NC_legacy: (Legacy) Oregon State University Tanguay Lab 120 Hour Post-fertilization zebrafish Assay for Notochord and Tail Malformation (AID 2283656). Summed up: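 Dechorionated Tropical 5D wild-type zebrafish embryos, one per well from 6 hpf, statically exposed to 120 hpf at 28C in 0.64% DMSO final. Notochord distortion scored present/absent by brightfield; dead embryos excluded.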

Assay [9] is described as follows: Tanguay_ZF_120hpf_TR_legacy: (Legacy) Oregon State University Tanguay Lab 120 Hour Post-fertilization zebrafish Assay for Touch Response (AID 2283667). The method in brief: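 5D WT embryos; static exposure to 120 hpf, 28C, sealed/dark; DMSO 0.64% v/v final. TR scored present/absent; dead embryos excluded. Pos ctrl 5uM trimethyltin chloride.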
Assay [10] in a line: Tanguay_ZF_120hpf_ActivityScore_legacy: (Legacy) Oregon State University Tanguay Lab 120 Hour Post-fertilization zebrafish Assay Score for Activity (AID 2283742). Summed up:
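Embryos are staged, enzymatically dechorionated at 4 hpf, placed individually at 6 hpf, then held in test chemical (0.64% DMSO) at 28C until 120 hpf. Mortality and malformations are scored by brightfield, with non-mortality endpoints skipped for dead embryos.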

Consider `CC1CC(OC(=O)c2ccccc2O)CC(C)(C)C1` (stereo not drawn), for which the molecule was called inactive in [1].

In the case of `CC1(C)[C@H](C(=O)OCc2cccc(Oc3ccccc3)c2)[C@@H]1C=C(Cl)Cl`, the call in [1] was inactive.

On to `COc1cc2ncnc(Nc3cccc(Cl)c3)c2cc1OC`, for which the outcome in assay [1] was inactive.

As usually defined, the AC50 is the concentration giving half of the maximal activity seen. With `COc1cc(C(C)(C)C)c(O)c(C(C)(C)C)c1`, the AC50 was 2.32 µM (active) in assay [2] and 26.8 µM (active) in [3].

On to `c1ccc(CCCc2ccccn2)cc1`, for which, in assay [1], the call was inactive.

Consider `O=C(Cl)c1cccc(C(=O)Cl)c1`, for which the AC50 in assay [2] is 7 µM (active). Also, in assay [3], the molecule was classed as inactive.

In the case of `CSc1nc(NC2CC2)nc(NC(C)(C)C)n1`, the molecule was classed as inactive in assay [2], in assay [3] and in assay [1].

`C=CCOc1nc(OCC=C)nc(OCC=C)n1`: the molecule was classed as inactive in assay [1].

`C=CC(C)(C)O`: the molecule was called inactive in assay [1].

In the case of `c1ccc2[nH]ccc2c1`, the AC50 in assay [2] was 1.14 µM (active). Also, in assay [3], the result was inactive.

Take `Cc1ccc2n[nH]nc2c1`: the molecule was classed as inactive in assay [1].

On to `Nc1ccc(F)c([N+](=O)[O-])c1`, for which the outcome in [1] was inactive.

Turning to `NC(=O)Nc1ccc(Cl)cc1`, the molecule was classed as inactive in assay [1].

For the molecule `Cc1ccc(O)c(C(C)(C)C)c1`, the AC50 was 20.6 µM (active) in [2] and 65.6 µM (active) in assay [3].

`CC(C)=CCCC(C)CC=O` (stereo not drawn): the result in [2] and in [3] was inactive.

Take `CCCCc1ccc(N)cc1`: the concentration at half-maximal activity (AC50) in assay [2] is 0.00854 µM (active); in [3], 17.4 µM (active).

Regarding `Cc1ccc(C(C)C)cc1O`, the outcome in assay [2], in [3] and in assay [1] was inactive.

In the case of `CCN(CC)CCOC(=O)c1ccc(N)cc1`, the outcome in assay [4] was inactive.

`Cc1cccc(C)c1C`: the result in [1] was inactive.

For `COc1ccc(O)cc1`, the AC50 is 8.4 µM (active) in assay [2] and 34.2 µM (active) in [3].

With `CCCCCCCCCCCCCCCC(=O)OC[C@H](O)[C@H]1OC(=O)C(O)=C1O`, the AC50 in assay [2] is 18.3 µM (active); in assay [3], 74.2 µM (active).

Consider `Nc1cc([N+](=O)[O-])ccc1Cl`, for which, in assay [1], the molecule was classed as inactive.

As to `O=Nc1ccc(Nc2ccccc2)cc1`, in assay [2], the outcome was inactive. For the same molecule, in assay [3], the AC50 was 84 µM (active).

For `CC1COc2ccccc2N1C(=O)C(Cl)Cl` (stereo not drawn), the AC50 in [1] is 4.9 µM (active).

As for `O=c1cc(-c2ccccc2)oc2cc(O)cc(O)c12`, the AC50 in [2] was 23 µM (active). The result in assay [3] and in assay [1] was inactive.

Turning to `c1ccc2c(c1)c1cccc3ccc4cccc2c4c31`, in [2], the call was inactive.

As to `CCCCCCCCCCCCCOS(=O)(=O)O`, the AC50 in assay [2] was 42.6 µM (active); in assay [3] it was 32.5 µM (active).

On to `CC(C)=CCCC(C)=CCCC(C)=CCO`, for which the call in [2] was inactive. Further, the AC50 is 95 µM (active) in [3] and 54.2 µM (active) in [1].

For `CC(C)c1cccc(O)c1`, the AC50 in [2] was 25.9 µM (active). For the same molecule, the call in assay [3] and in [1] was inactive.

`CN(C)c1ccc(O)c2c1C[C@H]1C[C@H]3[C@H](N(C)C)C(=O)C(C(N)=O)=C(O)[C@@]3(O)C(=O)C1=C2O`: the concentration at half-maximal activity (AC50) in assay [2] is 0.607 µM (active).

As for `O=C(O)C[C@H](O)C[C@H](O)/C=C/c1c(C2CC2)nc2ccccc2c1-c1ccc(F)cc1`, the call in [1] was inactive.

For the molecule `O=C(O)c1ccc([N+](=O)[O-])cc1`, the molecule was called inactive in [5], in assay [6], in assay [7], in assay [8], in assay [9] and in [1]. Also, in assay [10], the outcome was inactive.

The record behind these values is PubChem BioAssay (EPA / NIEHS).
